{
  "source": "PubChem BioAssay AID2320",
  "about": "(National Center for Advancing Translational Sciences (NCATS), 2010)",
  "note": "Inconclusive results are not listed. Unmarked numbers belong to inactive results. The source made the active and inactive calls. Calls follow the shape of the full dose curve. Potency is read from the fitted curve at half-maximal effect.",
  "data": [
    {"assay": "A qHTS for Small Molecule Inhibitors of Shiga Toxin (Confirmatory); also: nearly all actives have a fitted effect of over 75% in size; as to activity, positive = inhibition of toxin: 0% is about no effect", "details": "Cell-based Shiga toxin protection reporter assay; series mostly up to 38.3 µM; activity, positive = inhibition of toxin: at the top concentration", "units": {"activity, positive = inhibition of toxin": "%"}, "values": [
      {"smiles": "O=C(Nc1ccc2oc(-c3ccccc3)nc2c1)c1ccc2c(c1)OCCO2", "Potency": "14.2 µM (active)"},
      {"smiles": "COc1cc(/C=C2/C(=O)c3cccc([N+](=O)[O-])c3C2=O)c(Br)cc1O", "Potency": "22.5 µM (active)"},
      {"smiles": "CN1CCN(Cc2ccc(N)cc2)CC1", "activity, positive = inhibition of toxin": 30.4},
      {"smiles": "COc1cccc(C(=O)NNC(=O)C2CC(C)=C(C)CC2C(=O)O)c1", "note": "(stereo not drawn)", "activity, positive = inhibition of toxin": -47.7},
      {"smiles": "CCc1ccc(C(=O)c2oc3nc(C)cc(C)c3c2N)cc1", "Potency": "5.04 µM (active)"},
      {"smiles": "CCCn1nnc(NC(=O)COc2ccc(C3CCCCC3)cc2)n1", "Potency": "0.0252 µM (active)"},
      {"smiles": "COc1ccccc1-n1cnnc1SCC(=O)Nc1ccccc1", "Potency": "22.5 µM (active)"},
      {"smiles": "O=C(/C=C/C#Cc1cccc(NS(=O)(=O)c2ccccc2)c1)NO", "Potency": "11.3 µM (active)"},
      {"smiles": "CC(=O)c1cccc(NC(=O)c2ccc(NC(=O)CCS(=O)(=O)c3cccs3)cc2)c1", "activity, positive = inhibition of toxin": 9.11},
      {"smiles": "O=S(=O)(c1ccsc1)N1CC=C(c2ccccc2)CC1", "Potency": "2.83 µM (active)"},
      {"smiles": "Nc1cc(N)nc(SCC(=O)Nc2ccc(Br)cc2Cl)n1", "Potency": "11.3 µM (active)"},
      {"smiles": "O=C(Sc1cccc2cccnc12)c1ccccc1Br", "Potency": "8.95 µM (active)"},
      {"smiles": "CC(=O)N/C(=C\\c1ccccc1)C(=O)Nc1ccccc1C", "Potency": "0.0798 µM (active)"},
      {"smiles": "Cc1cc(NC(=O)CSc2nc3ccsc3c(=O)n2Cc2ccccn2)n[nH]1", "Potency": "25.2 µM (active)"},
      {"smiles": "O=C(Nc1ccccc1)c1ccccc1O", "Potency": "14.2 µM (active)"},
      {"smiles": "CC(OC(=O)c1ccc2c(=O)n3c(nc2c1)CCC3)C(N)=O", "note": "(stereo not drawn)", "activity, positive = inhibition of toxin": -47.4},
      {"smiles": "CCc1ccccc1NC(=O)Cn1nnc(-c2cccs2)n1", "activity, positive = inhibition of toxin": 15.7},
      {"smiles": "Cc1cc(N2CCCCCC2)nc(-c2ccccc2O)n1", "Potency": "17.9 µM (active)"},
      {"smiles": "COc1ccc(CNCC(=O)Nc2sccc2C#N)cc1", "Potency": "20 µM (active)"},
      {"smiles": "CCOC(=O)c1[nH]c2ccc(OC)cc2c1NC(=O)C(C)N1CCC2(CC1)OCCO2", "note": "(stereo not drawn)", "activity, positive = inhibition of toxin": -37.1},
      {"smiles": "Cc1ccccc1C(=O)NN1CCOCC1", "activity, positive = inhibition of toxin": 15.9},
      {"smiles": "COc1ccc(C2C(C#N)=C(C)NC3=C2C(=O)CC(C)(C)C3)c(OC)c1", "note": "(stereo not drawn)", "activity, positive = inhibition of toxin": -20.4},
      {"smiles": "Cc1ccc(OCC(=O)NNC(=O)CCC(=O)Nc2ccc(C)cc2C)cc1", "activity, positive = inhibition of toxin": 19.3},
      {"smiles": "CC(=O)Nc1cccc(NC(=O)CSc2nc3ccccc3o2)c1", "activity, positive = inhibition of toxin": -0.494},
      {"smiles": "OC1C[N+]2(CCCCC2)C1", "activity, positive = inhibition of toxin": -28.4},
      {"smiles": "O=C(Nc1ccc(/C=C/c2nc3ccccc3o2)cc1)c1ccc(F)cc1", "Potency": "3.18 µM (active)"},
      {"smiles": "O=C(Cn1cnc2cc([N+](=O)[O-])ccc2c1=O)NCc1ccc(Cl)cc1", "activity, positive = inhibition of toxin": -17.9},
      {"smiles": "O=C(O)Cc1ccc2oc(-c3ccccn3)nc2c1", "Potency": "12.6 µM (active)"},
      {"smiles": "CSc1nc(SCCO)c2sc3nc(-c4ccco4)c4c(c3c2n1)CC(C)(C)OC4", "activity, positive = inhibition of toxin": 24.5},
      {"smiles": "COCCCNC(=O)c1cn(C)c(=O)c2c1c1ccccc1n2C", "activity, positive = inhibition of toxin": -30.2},
      {"smiles": "CCN1CCN(Cc2nnc(-c3ccc(C)cc3)o2)CC1", "activity, positive = inhibition of toxin": -16.1},
      {"smiles": "O=C(Cc1c[nH]c2ccccc12)NCc1ccc(Cl)cc1", "activity, positive = inhibition of toxin": -8.01},
      {"smiles": "Cc1c(C(=O)Nc2nc3ccccc3[nH]2)oc2ccc(Br)cc12", "Potency": "11.3 µM (active)"},
      {"smiles": "CCOC(=O)c1cnc2c(-c3cccc(Br)c3)cnn2c1C", "Potency": "3.56 µM (active)"},
      {"smiles": "C=C1C(O)C2OC3(CCC(/C=C/C(C)C4CC(C)=CC5(OC(CC(C)(O)C(=O)O)CCC5O)O4)O3)CCC2OC1C(O)CC(C)C1OC2(CCCCO2)CCC1C", "note": "(stereo not drawn)", "Potency": "20 µM (active)"},
      {"smiles": "O=C(CCN1C(=O)c2cccc3cccc(c23)C1=O)NC1CCS(=O)(=O)C1", "note": "(stereo not drawn)", "activity, positive = inhibition of toxin": -2.99},
      {"smiles": "CC(C)(C)C1CCC(C(=O)OCC(=O)c2ccc[nH]2)CC1", "note": "(stereo not drawn)", "Potency": "2.52 µM (active)"},
      {"smiles": "O=C(NCC1CCCO1)Nc1ccc2c(c1)OCO2", "note": "(stereo not drawn)", "Potency": "22.5 µM (active)"}
    ]}
  ]
}
